High-throughput results (PubChem BioAssay)
The list is not random: actives were taken first. Their share in the collection is about 11%.
Autophagy mod = modulators of autophagy. AID 463193. MEF GFP-LC3 puncta imaging; test concentration mostly 10 µM. calls only at 10 µM (by protocol). 190,000 compounds, 0.98% hits;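 active = percentage of spot-positive cells more than 3 SD above its plate mean, without a fluorescence outlier flag or 80% toxicity; inconclusive = no clear call, values can overlap the other calls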
WT yeast gro inh = growth inhibition of WT yeast, mitochondrial fusion screen. AID 1362. inhibition, % at 10 µM. 190,000 compounds, 2.1% hits. mitochondrial fusion phenotypic screen, WT strain; in the data active = inhibition above about 58%; tested in S. cerevisiae
Lmaj promast = inhibitors of Leishmania major promastigote growth | Leishmania major promastigotes, resazurin fluorescence viability | inhibition, % at 10 µM | 200,000 compounds, 9% hits | AID 1063; in the data active = inhibition above about 50%;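 note: promastigotes grown with compound for 44 hours at 28 °C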
Insulin prom up = MIN6 insulin promoter up-regulation. MIN6 insulin promoter-GFP reporter, high-content imaging; active compounds read high. z-score at 5 µM. 190,000 compounds, 0.3% hits. AID 1625;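 active = z-score above 3 at 5 µM with at least 500 cells counted in the well; inconclusive = wells under 500 cells, flagged as cytotoxic or low count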
INS promoter inh = TRM-6 insulin promoter activity inhibition; inhibition, % at 2 µM; 130,000 compounds, 0.9% hits; TRM-6 cells (human fetal islet line), insulin promoter-eGFP reporter, imaging; reporter expression induced with tamoxifen;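 active = inhibition above the mean plus 3 SD, with well images judged a real hit on visual review, cut at about 60% in these data, passing the limit was not always enough; inconclusive = inhibition over the cutoff but images rejected on review; inactive = inhibition not above the cutoff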
Hits are given with their value; - = inactive; ? = inconclusive; . = no result given; + = active, no number.

SMILES | Autophagy mod | WT yeast gro inh | Lmaj promast | Insulin prom up | INS promoter inh
Cc1cc(C)c(NC(=O)/C(=C/c2ccco2)c2ccccc2)c(C)c1 | - | - | 59 | - | -
CC(=O)c1cc(-c2ccccc2)n(CC(=O)Nc2cccc(C)c2)c1C | - | - | 63.9 | - | -
COCCCN1C(=O)c2[nH]nc(-c3cc(C)cc(C)c3O)c2C1c1ccc(O)c(OC)c1 (stereo not given) | - | - | - | . | -
CCOC(=O)N1CCN(C(=O)COc2cccc3c2CCN(Cc2ccccc2F)C3=O)CC1 | - | - | 66 | - | -
O=C(N/N=C/c1cccc(Oc2ccccc2)c1)c1cccc(Br)c1 | - | - | 95 | - | -
Cc1cc(-n2c(C)cc(C(=O)CN3C(=O)NC4(CCCCCC4)C3=O)c2C)no1 | - | - | 99.6 | - | .
Cc1cccc[n+]1CC(=O)/C=C1\N(C)c2ccccc2C1(C)C | - | - | 84 | ? | .
Cc1cc(C)n2c(SCc3ccc(Br)cc3)nnc2n1 | . | . | . | - | .
CCOC(=O)c1sc(C)c2c1NC(C)(c1cccs1)NC2=O (stereo not given) | - | - | - | - | -
CCN(CC)c1ccc(/C=N/NC(=O)c2ccco2)cc1 | - | - | 50 | - | -
COc1ccccc1NS(=O)(=O)c1ccc2c(c1)n(C)c(=O)n2C | - | - | - | - | .
COc1ccc(-c2nn(-c3ccccc3)cc2C(=O)O)cc1 | - | - | - | - | .
COc1cccc(CNC(=O)CNC(=S)N(Cc2ccccc2)Cc2ccccc2F)c1 | - | 72 | - | - | -
CCC(C)c1ccccc1NC(=O)COC(=O)c1ccc2[nH]c3c(c2c1)CCCC3 (stereo not given) | - | 62 | - | - | -
COc1ccccc1NS(=O)(=O)c1ccc(C)c(NC(=O)NCCCl)c1 | . | . | . | - | .
O=C(NC(=S)NCCN1CCOCC1)c1ccccc1Br | - | - | - | - | -
CC1CC(=O)N(c2ccc(NCc3ccccc3Cl)c([N+](=O)[O-])c2)C1=O (stereo not given) | - | - | 68 | - | -
Oc1ccccc1-c1nc(N2CCCC2)c2ccccc2n1 | - | - | - | - | -
NC(=S)n1[nH]c(-c2ccc([N+](=O)[O-])cc2)c(N=Nc2cccc(Cl)c2)c1=O | - | 75 | - | - | -
CC(=O)N(Cc1cccnc1)c1cccc(-c2nc3ccccc3s2)c1 | - | - | 100 | - | .
O=C(CNc1cc(S(=O)(=O)N2CCCC2)ccc1OCC(F)(F)F)Nc1cccc(C(F)(F)F)c1 | - | - | 95 | - | -
O=C(OCc1cc(=O)n2cc(Br)ccc2n1)c1ccc(Cl)c(S(=O)(=O)NCc2ccccc2)c1 | - | - | - | - | -
CCOc1ccc(-n2c(-c3ccc(Br)cc3)c[n+]3c2CCCCC3)cc1 | - | - | 101 | ? | -
CCOc1cc(-c2nc(-c3ccccc3)c(-c3cc([N+](=O)[O-])ccc3C)[nH]2)ccc1O | - | - | - | - | -
Cc1ccc(NC(=S)N(Cc2cccc(Br)c2)CC2CCC(C(=O)O)CC2)cc1Cl (stereo not given) | - | 64.0 | - | - | .
SMILES | Autophagy mod | WT yeast gro inh | Lmaj promast | Insulin prom up | INS promoter inh
Cc1ccc(NS(=O)(=O)c2ccc(Br)s2)nc1 | - | - | - | - | .
Cc1cc(C)c(C(=O)CSc2n[nH]c(-c3ccncc3)n2)c(C)c1 | - | - | 97 | - | .
CN(C)CCNC(=O)/C=N/O | - | - | - | - | .
COc1ccc(C(=O)NC(Nc2ccccc2)C(Cl)(Cl)Cl)cc1 (stereo not given) | - | - | 99.3 | - | ?
COC1=C/C(=C/c2c(N)n3nc(-c4ccc(C)cc4)sc3nc2=O)C=CC1=O | - | - | 74 | - | .
COc1ccc(C(=O)NN/C(C)=C/C(=O)C(F)(F)C(F)(F)C(F)(F)F)cc1 | - | - | - | - | -
Cc1nc(COc2ccccc2Cl)sc1-c1ccnc(N)n1 | . | . | . | - | .
CCCc1ccc(/C=C2\C(=O)c3ccccc3C(O)=C2C(=O)OCC)cc1 | - | 59 | - | - | -
CCC(=O)Nc1ccc2c(c1)ncn2-c1ccccc1 | - | - | - | 5 | -
CSc1ccc(/C=N/NC(=O)c2ccc(O)cc2)cc1 | - | - | 96.0 | - | -
COC(=O)c1c(N2C(=O)Nc3ccccc3N2O)sc2c1CCCC2 | - | - | - | - | 68.8
C=CCn1c(SCC(=O)Nc2ccc(-c3nc4ccc(C)cc4s3)cc2)nnc1-c1ccncc1 | - | - | 50 | - | -
CC(=O)Nc1ccccc1-c1nc2ccccc2nc1OCC(=O)c1ccc2ccccc2c1 | - | - | - | - | .
Cc1cccc(NC(=S)NNC(=O)c2cccc([N+](=O)[O-])c2)c1 | . | . | . | - | .
CC1=C(C#N)C(/C=N/OCc2ccc(Cl)cc2)CC(=O)N1 (stereo not given) | - | - | - | - | 83.3
COc1cccc(NC(=S)N(CCN(C)C)Cc2cccs2)c1 | - | - | - | - | .
CCN(CC(=O)Nc1c(C(=O)OC)[nH]c2ccc(C)cc12)c1ccc2c(c1)OCO2 | - | - | - | - | -
COC(=O)c1cc(OC)c(OC)cc1NCC(=O)Nc1ccc(C)cc1 | - | - | - | - | .
Cc1ccc(-n2[nH]c3c4c(ccc3c2=O)C(=O)c2ccccc2C4=O)cc1 | - | - | - | - | .
O=C(NC(CSCc1ccccc1)C(=O)N/N=C/c1ccc(O)cc1O)c1ccc([N+](=O)[O-])cc1 (stereo not given) | - | - | 100.0 | - | -
CC(C)c1ccc(/C=C/C(=O)Nc2ccc(CN3CCOCC3)cc2)cc1 | . | . | . | - | .
O=C(CCCOc1ccc(Cl)cc1Cl)N/N=C/c1ccco1 | - | - | - | - | 78.6
Cc1nc2cc(NC(=O)CCS(=O)(=O)c3ccccc3)ccc2s1 | - | - | - | - | .
COC(=O)C1C(=O)C2=C(CC1C)NC(C)=C(C(=O)OC(C)C)C2c1ccc(OC)c(O)c1 (stereo not given) | - | - | - | . | -
CCOc1cc(CNc2ccc(N3CCCCC3)cc2)cc(Br)c1OCC(=O)NC(C)(C)C | - | 65 | - | - | -
SMILES | Autophagy mod | WT yeast gro inh | Lmaj promast | Insulin prom up | INS promoter inh
COC(=O)c1c(NC(NC(=O)C(C)(C)C)C(Cl)(Cl)Cl)sc2c1CCC2 (stereo not given) | - | 71.4 | 51.4 | - | .
CC(/C=N/NC(=O)CN1CCN(Cc2ccc(Cl)cc2)CC1)=C\c1ccco1 | - | - | - | - | -
CC(=O)c1nnn(-c2ccc([N+](=O)[O-])cc2)c1C | - | - | - | - | -
COc1cc(NC(=O)c2cccc(Cl)c2)c(OC)cc1NC(=O)CN1CCCCC1 | - | - | - | - | -
CCCCn1c(=O)c(C(=O)N/N=C/c2ccc(F)cc2)c(O)c2ccccc21 | - | - | - | . | -
NC(=O)COC(=O)CNC(=O)c1sc2ccccc2c1Cl | - | - | - | - | .
COc1cc(C(=O)Nc2cccc(-c3nc4cc(C)ccc4o3)c2)cc(OC)c1OC | - | - | - | - | 71
Cn1c(=O)c(=O)n(C)c2cc(S(=O)(=O)N3CCc4ccccc43)ccc21 | - | - | 52 | - | .
O=C(O)/C=C/C(=O)NNC(=O)c1cccc(Br)c1 | - | - | - | - | .
Cc1ccc(NC(=O)CSc2nc3ccccc3c(=O)n2CCCN2CCCCC2)cc1Cl | - | - | 100.5 | - | -
Cc1cc(C)cc(N(CCC(=O)Nc2nnc(C3CC3)s2)S(=O)(=O)c2ccc(Cl)cc2)c1 | - | - | 82 | . | -
C=CCn1c(C)cc(C(=O)COC(=O)/C=C/c2cccc(OC)c2)c1C | - | - | - | - | -
COc1cc(NC(=O)C/C(C)=N/NC(=O)C(=O)NCCO)c(OC)cc1Cl | . | . | . | - | .
